This note sets out measurements from PubChem BioAssay.

The test system of test [1] is Human papillomavirus type 1a protein E7 (residues 44-93). Kind of test: small molecules binding HPV E7 44-93 – biochemical, small-molecule microarray, residues 44-93, 635 nm fluorescence, primary screen (AID 1108).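 Note: E7 fragment applied at 1 µg/mL in TBST for 1 h at 4 C; score combines spot fluorescence with its signal to noise ratio.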 Particulars: fluorescence 635 nm, higher = more signal.
The nature of test [2]: hepatitis C replication reporter changes, two-sided – Huh7 cells, luciferase reporter, HCV replication inhibitor project, primary screen (AID 1109).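 Note: huh7 hepatoma cells harbouring a luciferase neomycin HCV replicon reporter; luciferase luminescence as measure of HCV replicon replication; test concentration not given here.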 Particulars: Huh7 HCV replicon luciferase reporter, 48 h; higher = more signal.
Test [3] deals with Left-right determination factor 2 (Homo sapiens) (UniProt O00292). Kind of test: small molecules binding LEFTY2 protein – biochemical, small-molecule microarray, 635 nm fluorescence scan, primary screen (AID 1110). Particulars: higher = more signal.
The target of test [4] is Calmodulin-1 (Homo sapiens) (UniProt P0DP23). Kind of test: small molecules binding calmodulin-1 with EGTA – biochemical, small-molecule microarray, Cy5-labelled CALM1, profiling panel (AID 1111).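 Note: labelled calmodulin applied in Tris saline Tween buffer holding calcium plus EGTA and DTT.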 The following applies: Cy5-CALM1 binding fluorescence, higher = more signal.
The target is the same in test [5]. Kind of test: small molecules binding Ca-loaded calmodulin-1 – biochemical, small-molecule microarray, Cy5-labelled CALM1, plus calcium, artefact control for SMM control-protein annotation, profiling panel (AID 1112).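 Note: score merges spot fluorescence with signal to noise from triplicate slides.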 The following applies: Cy5-CALM1 binding fluorescence, higher = more signal.
Test [6] in a line: probe aWnt5a binding to arrayed compounds – biochemical, biotinylated probe, 635/667 nm fluorescence, primary screen (AID 1113).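 Note: score merges 667 nm fluorescence intensity with signal-to-noise per printed feature.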 Particulars: small-molecule microarray, higher = more signal.
Test [7] in a line: probe aShh binding to arrayed compounds – biochemical, biotinylated probe, 635/667 nm fluorescence, primary screen (AID 1114).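 Note: probe is biotin-labelled aShh protein from a stem cell growth factor screen; measures binding of labelled protein to compounds printed on the slide; score merges feature fluorescence at 667 nm with signal-to-noise.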 The following applies: small-molecule microarray, higher = more signal.
Test [8] in a line: probe aNog binding to arrayed compounds – biochemical, biotinylated probe, 635/667 nm fluorescence, primary screen (AID 1115).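 Note: probe is biotinylated aNog protein used at 0.15 µg/mL for 1 h at 4 C; z-score combines 667 nm fluorescence of each spot with its signal to noise.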 Particulars: small-molecule microarray, higher = more signal.
Test [9] concerns the target Torsin-1A-interacting protein 1 (Homo sapiens) (UniProt Q5JTV8). Kind of test: compound microarray binding of lysate hLAP1 – cell lysate, small-molecule microarray, COS7 lysate, 635/667 nm fluorescence, primary screen (AID 1116). Particulars: 635 nm fluorescence, higher = more signal.
In test [10] the target is Alpha-bungarotoxin (Bungarus multicinctus) (UniProt P60615). Kind of test: compounds binding labelled alpha-BTX control protein – biochemical, small-molecule microarray, Alexa647 label, 635/667 nm fluorescence, artefact control for SMM control protein annotation, profiling panel (AID 1117). Particulars: alpha-BTX-A647 binding fluorescence, higher = more signal.
Chain of Alpha-bungarotoxin (Bungarus multicinctus) (P60615 whole entry, looked up): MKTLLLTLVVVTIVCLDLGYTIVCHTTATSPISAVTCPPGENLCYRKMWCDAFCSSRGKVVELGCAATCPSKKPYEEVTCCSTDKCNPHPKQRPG

Chain of Left-right determination factor 2 (Homo sapiens) (O00292 whole entry, looked up): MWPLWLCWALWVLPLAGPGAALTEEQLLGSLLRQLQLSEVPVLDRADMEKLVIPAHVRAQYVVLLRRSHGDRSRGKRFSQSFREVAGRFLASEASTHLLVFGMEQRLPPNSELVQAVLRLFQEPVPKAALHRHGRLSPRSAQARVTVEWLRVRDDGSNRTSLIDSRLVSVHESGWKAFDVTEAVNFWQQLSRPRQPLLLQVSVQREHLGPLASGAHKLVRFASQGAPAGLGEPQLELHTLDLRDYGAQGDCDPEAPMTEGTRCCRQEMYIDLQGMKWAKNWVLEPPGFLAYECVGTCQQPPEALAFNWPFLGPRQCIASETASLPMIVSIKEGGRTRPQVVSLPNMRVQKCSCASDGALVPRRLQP
Chain of Torsin-1A-interacting protein 1 (Homo sapiens) (Q5JTV8 whole entry, looked up): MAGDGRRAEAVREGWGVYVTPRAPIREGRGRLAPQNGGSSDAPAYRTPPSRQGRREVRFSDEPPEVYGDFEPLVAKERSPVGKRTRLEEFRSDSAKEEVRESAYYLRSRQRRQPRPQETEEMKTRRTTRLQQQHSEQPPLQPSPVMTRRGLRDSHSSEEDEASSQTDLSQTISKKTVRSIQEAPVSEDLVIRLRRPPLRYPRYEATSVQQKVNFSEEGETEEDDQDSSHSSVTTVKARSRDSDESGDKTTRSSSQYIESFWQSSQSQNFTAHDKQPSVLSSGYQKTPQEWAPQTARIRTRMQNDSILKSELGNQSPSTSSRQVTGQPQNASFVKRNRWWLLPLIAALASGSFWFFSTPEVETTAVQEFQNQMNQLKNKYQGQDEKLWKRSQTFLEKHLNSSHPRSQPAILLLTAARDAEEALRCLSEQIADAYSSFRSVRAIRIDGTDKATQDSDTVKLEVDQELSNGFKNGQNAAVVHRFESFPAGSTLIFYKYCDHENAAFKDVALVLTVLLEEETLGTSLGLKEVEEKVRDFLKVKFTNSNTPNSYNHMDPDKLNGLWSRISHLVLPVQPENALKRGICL

With `C=CCNC(=O)[C@H]1[C@@H]2C(=O)O[C@@H](c3ccccc3)[C@@H](c3ccccc3)N2[C@@H](c2ccccc2OCCO)[C@]12C(=O)N(C(=O)OCCOC)c1ccc(C#CC3(O)CCCCCC3)cc12`, the composite z-score was 1.25 in test [1]; 0.371 in test [3]; 1.09 in test [4]; 0.647 in test [5]; -0.0239 in [6]; 0.176 in [7]. The composite z-score is -0.168 in test [8], 1.22 in [9] and 0.996 in test [10]. For the same compound, in test [2], the z-score was -2.88.
Take `O=C1O[C@@H](c2ccccc2)[C@@H](c2ccccc2)N2[C@@H](c3ccc(O)cc3)[C@]3(C(=O)Nc4ccc(C#CCCO)cc43)[C@@H](C(=O)N3CCN(c4ncccn4)CC3)[C@H]12`: the composite z-score is 0.99 in [1]; 0.787 in [3]; -0.587 in test [4]; -0.948 in [5]; -0.512 in test [6]; -0.232 in [7]. Besides, the composite z-score in test [8] stood at 0.498; in [9], 0.255; in test [10], 0.101. In addition, the z-score in test [2] was -0.671.
`CCCC[C@@H](O)C1=C(COc2ccccc2)C[C@H]2C(=O)N(Cc3ccccc3)C(=O)[C@H]2[C@H]1CO`: the composite z-score in [1] is 0.207; in [3] it was 0.321; in [4], 0.422; in test [5], -0.451; in test [6], -0.161; in test [7], -0.214. The composite z-score in test [8] was -0.213; in test [9] it was 0.176; in [10], 1.29. The z-score in test [2] was -2.3.
Turning to `NCCCCCNC(=O)[C@@H]1C[C@@H]2C(=O)N[C@@H](CCCCN)C(=O)N2[C@@H]1c1ccc(O)cc1`, the composite z-score in test [1] is 1.37; in test [3], 1.15; in test [4], 1.44; in test [5], 0.325; in test [6], -0.0286; in test [7], 0.246. Further, the composite z-score in test [8] is -0.103; in [9], 1.51; in test [10] it was 1.2. In [2], the z-score was -1.48.
For the compound `CC(CO)N1C(=O)[C@]2(C)C3C(=O)OCCC/C=C\[C@H]3OC23C=CCN(c2ccc(Cl)cc2)C(=O)[C@@H]13` (stereo not given in full), the composite z-score in test [1] was -0.886; in test [3], -0.945; in test [4] it was -0.275; in test [5] it was 0.079; in test [6] it was -0.0573; in test [7], -0.243. For the same compound, the composite z-score in [8] is -0.318; in test [9], -0.549; in test [10] it was -0.358. The z-score in [2] is 0.636.
In the case of `O=C(NCCN1CCOCC1)[C@@H]1c2ccccc2C(=O)N(C2Cc3ccccc3C2)[C@H]1c1ccc(CO)cc1`, the composite z-score in test [1] is 1.4; in test [3], -1.57; in test [4], -0.472; in test [5], -0.301; in [6], -0.23; in test [7], -0.13. Further, the results for the composite z-score in test [8], in [9] and in [10] were -0.447, 0.554 and 0.776, respectively. Further, the z-score in test [2] is -1.42.
On to `COc1ccc([Si](C)(C)[C@H]2[C@H](CC(=O)N(CCO)Cc3ccccc3)O[C@@]3(C(=O)N(C)c4c(Br)cc(C)cc43)[C@@H]2C)cc1`, for which the composite z-score is 0.926 in [1]; 1.12 in test [3]; -0.763 in test [4]; 0.973 in [5]; -0.176 in test [6]; -0.154 in test [7]. Besides, the values for the composite z-score in [8], in [9] and in [10] were -0.291, 0.491 and 0.572, respectively. For the same compound, the z-score in [2] is -4.28.
Regarding `CCOC(=O)C[C@H]1[C@H](OC(=O)Cc2ccc3c(c2)OCO3)[C@@H](NC(=O)c2ccc3ccccc3n2)c2cc(OCCCO)ccc2N1C(=O)c1ccc2ccccc2n1`, the composite z-score in test [1] is 0.0977; in test [3] it was 0.464; in test [4], 0.509; in test [5], -0.0205; in [6], -0.0512; in test [7] it was 0.0048. The composite z-score was -0.115 in [8], 0.0995 in test [9] and 0.406 in test [10]. In test [2], the z-score is -1.63.
Regarding `OCCCC1=CC(c2ccc(CN3CCCC3)cc2)N(Cc2cc3c(cc2Br)OCO3)CC1` (stereo not given), the composite z-score was -0.377 in test [1]; 0.477 in test [3]; -0.464 in test [4]; -0.811 in test [5]; -0.0735 in test [6]; 0.0611 in [7]. The composite z-score in [8] turned out to be 0.162; in [9] it was 1.17; in test [10], 0.396. Besides, the z-score in test [2] was -3.23.
Consider `CC1CC/C=C\[C@H]2OC34C=CCN(c5ccc(Cl)cc5)C(=O)[C@H]3N(C(C)CO)C(=O)[C@]4(C)C2C(=O)O1` (stereo not given in full), for which the composite z-score was -0.815 in test [1]; -0.707 in test [3]; 0.253 in test [4]; -0.141 in [5]; -0.124 in [6]; -0.289 in test [7]. For the same compound, the composite z-score in [8] is -0.0133; in [9] it was 0.0045; in [10], -0.664. In [2], the z-score was -1.16.
As to `COc1ccc([Si](C)(C)[C@@H]2[C@@H](CCO)O[C@]3(C(=O)N(Cc4ccccc4)c4ccc(N5C(=O)c6cccc7cccc5c67)cc43)[C@H]2C)cc1`, the composite z-score in [1] was -0.432; in test [3] it was -0.558; in test [4], 0.991; in test [5], 0.836; in test [6], -0.251; in test [7] it was -0.237. The composite z-score is 0.2 in test [8], -0.697 in test [9] and 0.0366 in [10]. Moreover, the z-score in test [2] is -4.17.
